# Bioassay records from PubChem BioAssay.
# AmpC no deterg – qHTS Inhibitors of AmpC Beta-Lactamase (assay without detergent) | 330,000 compounds, 0.52% hits | Potency, µM (titrated, usually from 57.1 µM), inactives show at the highest dose activity change, negative = inhibition, hits mostly inhibitors | AmpC nitrocefin hydrolysis, absorbance 480 nm, 0.0001% Triton;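 note: plate controls were no compound for no effect and no enzyme for full effect; nearly all actives have a fitted effect of over 20% in size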
# Target sequence (P00811 whole entry, looked up): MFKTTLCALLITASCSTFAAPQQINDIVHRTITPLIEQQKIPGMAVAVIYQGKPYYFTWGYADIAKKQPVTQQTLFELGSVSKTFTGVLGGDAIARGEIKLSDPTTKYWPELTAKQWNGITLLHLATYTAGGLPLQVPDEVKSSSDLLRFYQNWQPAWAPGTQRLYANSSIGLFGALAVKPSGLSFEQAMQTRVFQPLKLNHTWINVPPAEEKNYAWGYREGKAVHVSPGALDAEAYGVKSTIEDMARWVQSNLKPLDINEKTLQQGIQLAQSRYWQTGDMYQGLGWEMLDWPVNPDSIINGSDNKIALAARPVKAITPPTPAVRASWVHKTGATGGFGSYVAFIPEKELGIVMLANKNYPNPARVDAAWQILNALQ
#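 20 mM phosphate pH 7.0 + 0.01% (detergent screen) or 0.0001% Triton X-100; 5.3 nM AmpC reagent; cpd preinc 15 min RT; nitrocefin (800 uM stock) to start; A480 q20 s × 4 min; Activity was normalised to no-enzyme and no-compound control wells.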
# AmpC detergent – qHTS Inhibitors of AmpC Beta-Lactamase (assay with detergent); AmpC hydrolysis of nitrocefin, absorbance 480 nm, 0.01% Triton; 370,000 compounds, 0.041% hits; Potency, µM (series often up to 114 µM), for inactives: top-dose activity change, negative = inhibition, usual class: inhibitors; P00811;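 note: 0% = no-compound wells and -100% = no-enzyme wells; nearly all actives have a fitted effect of over 25% in size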
#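 AmpC (5.3 nM in the dispensed reagent) in 20 mM phosphate pH 7.0 with 0.01% (detergent screen) or 0.0001% Triton X-100 was preincubated with compounds for 15 min at room temperature. Nitrocefin was then added from an 800 uM solution, and hydrolysis was followed at 480 nm.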
# RE007 growth inh – qHTS Assay for Inhibitors of the HIV-1 protein Vpr. Potency, µM (top dose mostly 92.2 µM), without a hit: at the top dose activity change, negative = less growth, usual class: inhibitors. 360,000 compounds, 0.21% hits. S. pombe RE007 Vpr strain, BacTiter-Glo ATP luminescence, 24 h; active = well fitted falling curve with a large enough effect; inconclusive = small, poorly fitted or top-dose-only effect; inactive = no such curve, though single readings can be large or run the other way; note: nearly all actives have a fitted effect of over 50% in size
#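 Fission yeast strain RE007, carrying one chromosomally integrated HIV-1 vpr copy, was seeded at OD 0.01 in PMG+AL medium with 23 nL pinned compound. After 24 h at 30 °C and 99% humidity, viability was read by BacTiter-Glo luminescence.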
# AMA1 RON2 block – qHTS for Inhibitors of AMA1-RON; Towards Development of Antimalarial Drug Lead: Primary Screen; Potency, µM (top dose mostly 58.2 µM), without a hit: top-dose activity change, negative = inhibition, actives largely listed as inhibitors; AlphaScreen AMA1-biotinylated RON2 peptide binding; AID 720542, 2013; Plasmodium falciparum AMA1 (3D7) - RON2 peptide interaction; 360,000 compounds, 0.2% hits;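 note: 0% = vehicle wells and -100% = peptide control; nearly all actives have a fitted effect of over 45% in size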
#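 AMA1 (3D7) with his tag at 25 nM final met compounds first, then biotinylated RON2 peptide at 25 nM; detection used donor plus acceptor beads, 10 µg/mL apiece, read by AlphaScreen after 30 min at room temperature.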
# * = called active by the depositor; u = inconclusive; x = not tested or not shown; [ ] = another dose, or the depositor's remark. This is a sample that favours compounds with a hit; in the whole collection about 0.79% have one here. Unless noted, calls come from the whole dose curve; as a rule, active = well fitted curve in the direction sought with a large enough effect; inconclusive = small, poorly fitted or top-dose-only effect, or another doubt; inactive = no such curve, though single readings can be large; an effect the other way counts as inactive or inconclusive. Unless noted, % is set by controls: 0 for no effect and ±100 for the full control effect; potency is the fitted concentration of half-maximal effect.
SMILES,AmpC no deterg,AmpC detergent,RE007 growth inh,AMA1 RON2 block
CNC(=O)C1CCC(Cn2c(=O)c3sccc3n(CC(=O)Nc3ccc(C)c(C)c3)c2=O)CC1 (configuration not stated),x,16.9%,x,x
COC(=O)c1cc2c(s1)c1cnn(Cc3ccccc3F)c(=O)c1n2C,-23.4%,1.0%,x,x
O=C(c1ccc(Br)o1)N1CCN(c2ccc3nnc(-c4ccc(F)cc4)n3n2)CC1,0.562µM*,u,11.1%,-8.6%
Cc1nc(CS(=O)(=O)c2ccc(Cl)cc2)cc(Sc2ccccc2Cl)n1,3.55µM*,5.0%,10.7%,2.9%
CCOC(=O)N1CCC(NC(=O)C2CCCN(C(=O)c3cc4sccc4n3C)C2)CC1 (configuration not stated),0.562µM*,-13.5%,0.7%,9.2%
COc1ccc(/C=C(\C#N)C(=O)Nc2cc(S(=O)(=O)N3CCOCC3)ccc2N2CCCC2)cc1,60.3%,-10.8%,-12.1%,-22.9%
CCCCCCCCCCCCCCCC[N+](C)(C)CCl,x,x,22.4µM*,-10.0%
O=C(Cn1c(=O)n(Cc2ccccc2)c(=O)c2oc3ccccc3c21)Nc1ccc(Cl)cc1,x,20.2%,x,x
c1ccc(-c2ccccc2OCCOCCN2CCc3ccccc3C2)cc1,147.4%,3.8%,-7.6%,-9.3%
N#Cc1c[nH]n2c(NC3CCCC3)c(-c3cccc(Br)c3)nc12,x,1.4%,x,x
O=C(CSc1nc(O)cc(=O)n1-c1ccccc1)Nc1ccccn1,11.2µM*,0.6%,14.3%,-12.4%
Cc1ccnc(Nc2nc(-c3ccc(O)c(O)c3)cs2)c1,-23.3%,1.9%,-2.7%,35.0%
O=c1c2sc3ccccc3c2n(Cc2ccc(Cl)cc2)c(=O)n1Cc1ccco1,x,1.8%,x,x
CC(C)(C)c1ccc(OCc2ccc(C(=O)N/N=C/c3ccc(O)c(O)c3)cc2)cc1,14.1µM*,-0.7%,0.7%,11.7%
CCc1cc2c(=O)[nH]c(-c3ccccn3)nc2s1,-18.8%,1.6%,31.6µM*,-13.7%
CCCCCSc1nncc(=O)[nH]1,-7.2%,-3.7%,18.4%,15.3%
Cc1nc(CS(=O)(=O)c2ccccc2)cc(Sc2ccccc2Cl)n1,u,4.4%,4.8%,-1.9%
CCC(=O)Nc1nc(-c2ccc3c(c2)OCCO3)cs1,39.8µM*,u,0.1%,0.0%
O=C(NCCCc1nc2ccccc2n1Cc1ccc(Cl)cc1Cl)c1ccco1,x,-0.2%,x,x
CC1=C(C)/C(=N\OS(=O)(=O)c2ccc(C)cc2)C=CC1=O,-28.2%,0.3%,15.8µM*,u
Cc1ccccc1CCNC(=O)c1ccc2c(c1)c(C)c(C)n2Cc1ccccc1,x,5.1%,x,x
CCN1/C(=C/C(C)=C/c2sc3ccccc3[n+]2CC)Sc2ccccc21,13.7%,1.2%,7.08µM*,28.2µM*
COc1ccc(CCNC(=O)c2cc3sc(Cl)cc3n2C)cc1OC,50.1µM*,u,-2.4%,-21.7%
O=C1C=CC2(O[C@H](c3ccccc3)[C@@H](c3ccccc3)O2)[C@H](Sc2ccccc2O)C1,x,x,39.8µM*,-11.8%
Cn1c(=O)c2c(SCC(=O)NCc3ccco3)nc(-c3cccc(F)c3)nc2n(C)c1=O,x,-7.5%,x,x
SMILES,AmpC no deterg,AmpC detergent,RE007 growth inh,AMA1 RON2 block
C/C(=N\NC(=O)c1cc2ccccc2cc1O)c1cc2ccccc2o1,15.8µM*,3.7%,-0.9%,143.1%
Cc1ccccc1/C=C/C(=O)c1ccc([N+](=O)[O-])o1,-14.8%,7.2%,8.91µM*,u
O=C(Nc1cccc(-c2ccc(N3CCOCC3)nn2)c1)c1ccc(Cl)cc1,31.6µM*,u,5.0%,26.9%
Cc1cccc(NC(=O)c2ccc([N+](=O)[O-])s2)n1,-9.8%,3.1%,15.8µM*,4.1%
CC(C)c1ccccc1NC(=O)Cn1cnc2c1c(=O)n(C)c(=O)n2C,x,11.9%,x,x
Clc1ccc(CCNc2nc3cc(Cl)c(Cl)cc3n3cnnc23)cc1,x,-1.1%,x,x
C=CCc1cc(Cl)ccc1OCCN1CC(C)OC(C)C1 (configuration not stated),163.7%,0.1%,-4.4%,u
COc1ccc2[nH]c(C)c(CCN(Cc3cccs3)C(=S)Nc3ccccc3)c2c1,-20.9%,u,9.1%,2.1%
O=C(CCOc1ccccc1)N(Cc1cccnc1)c1nc2c(Cl)cccc2s1,x,-0.3%,x,x
Cc1cc(NC(=O)CSc2nc(CC(C)(C)C)nc3c2c(=O)n(C)c(=O)n3C)no1,39.8µM*,-12.6%,-14.8%,3.3%
COc1ccc(NC(=O)/C(Cl)=C(/Cl)S(=O)Cc2ccc(Cl)cc2)cn1 (configuration not stated),-19.8%,-2.0%,4.47µM*,3.2%
O=C(/C(=N/N=C/c1ccc(O)c(O)c1O)c1ccccc1)c1ccccc1,20µM*,19.2%,-7.6%,15.1%
C=CCc1cc(OC)ccc1OCCN1CC(C)OC(C)C1 (configuration not stated),21.2%,-9.9%,-14.1%,12.6µM*
COc1ccc(N2C(=O)CC(N3CCN(c4ccccc4F)CC3)C2=O)cc1 (configuration not stated),-2.0%,-1.5%,-23.8%,16.0%
Cc1sc2nc(CN(Cc3cccs3)C(=O)NC3CCCCC3)[nH]c(=O)c2c1C,-8.9%,35.5µM*,-7.2%,-10.7%
O=C1CC(Sc2nnc(-c3ccccc3O)o2)C(=O)N1c1ccccc1 (configuration not stated),-36.9%,u,50.1µM*,26.5%
CCN1CCOC(=O)C1CC(=O)Nc1ccc(C)c(Cl)c1 (configuration not stated),x,0.6%,x,x
COc1ccccc1N1CCN(c2ncnc3c2cnn3-c2cccc(Cl)c2)CC1,x,5.6%,x,x
Cc1ccc(NC2=C(Cl)C(=O)OC2OC(=O)c2ccccc2)c(C)c1 (configuration not stated),u,u,8.7%,5.2%
NS(=O)(=O)c1ccc(CCNC(=O)CCCCCn2c(=S)[nH]c3ccc(Br)cc3c2=O)cc1,17.8µM*,u,-0.6%,75.9%
CCCNC(=O)c1ccc2c(c1)N=C(CCC)c1ccccc1S2,x,9.8%,x,x
O=C1CC(SCc2nc3ccccc3[nH]2)C(=O)N1c1cccc(Cl)c1 (configuration not stated),-47.0%,u,28.2µM*,71.0%
CCN1CCC(N2CCN(c3ccc(Cl)cc3)CC2)CC1,-9.3%,-18.4%,1.0%,1.5%
CCCCN=C1NN=C(c2cc3ccccc3o2)CS1,14.1µM*,-7.7%,-2.5%,88.1%
